For 2 molecules, potency estimated from few doses results are on record in article PMC11062922 (Nature Chemical Biology, 2023).

Where two headings read alike, the source gives them in different places.

Common to all, as to design: species or system human, MV4-11 + K-562 + COLO205 + SK-N-BE2 + OVCAR-8
One assay has as its system ACVR1B. The settings on record: read-out: apparent Kd, n = 1.
Another assay concerns ADRBK1. The settings on record: read-out: apparent Kd, n = 1.
The test system of a further assay is AKT1. The settings on record: read-out: apparent Kd, n = 1.
For the next assay, the system named is AKT2. Conditions: read-out: apparent Kd, n = 1.
The test system of a further assay is CDK17. The settings on record: read-out: apparent Kd; compound concentrations: 100 nM and 1000 nM (sheet 'Samples'), CATDS: 4.6046417847887898E-2; n = 1.
The test system of a further assay is CDK6. Conditions: read-out: apparent Kd, n = 1.
For another assay, the system named is CSNK1A1. The settings on record: read-out: apparent Kd, n = 1.
For a further assay, the system named is LIMK1. The settings on record: read-out: apparent Kd; compound concentrations: 100 nM and 1000 nM (sheet 'Samples'), CATDS: 4.6691533927662399E-2; n = 1.
In the next assay the test system is MAP2K1. Conditions: read-out: apparent Kd, n = 1.
The next assay deals with MAP2K2. Conditions: read-out: apparent Kd, n = 1.
A further assay relates to NCL. The settings on record: read-out: apparent Kd; compound concentrations: 100 nM and 1000 nM (sheet 'Samples'), CATDS: 4.2837987158590003E-2; n = 1.
A further assay relates to NQO1. The settings on record: read-out: apparent Kd, n = 1.
A further assay deals with PHKG2. The settings on record: read-out: apparent Kd; compound concentrations: 100 nM and 1000 nM (sheet 'Samples'), CATDS: 4.0833835587176903E-2; n = 1.
In the next assay the test system is PIM2. Conditions: read-out: apparent Kd; compound concentrations: 100 nM and 1000 nM (sheet 'Samples'), CATDS: 5.4197855398822901E-2; n = 1.
The next assay deals with PIP4K2C. Conditions: read-out: apparent Kd; compound concentrations: 100 nM and 1000 nM (sheet 'Samples'), CATDS: 6.0471713091723403E-2; n = 1.
In another assay the test system is PRKAG1. The settings on record: read-out: apparent Kd; compound concentrations: 100 nM and 1000 nM (sheet 'Samples'), CATDS: 6.5107573303195193E-2; n = 1.
The next assay deals with PYGL. Conditions: read-out: apparent Kd, n = 1.
The test system of another assay is VDAC3. The settings on record: read-out: apparent Kd; compound concentrations: 100 nM and 1000 nM (sheet 'Samples'), CATDS: 4.4574473592348701E-2; n = 1.
The next assay deals with YES1. The settings on record: read-out: apparent Kd; compound concentrations: 100 nM and 1000 nM (sheet 'Samples'), CATDS: 6.4280508089749694E-2; n = 1.
The next assay concerns ZAK. The settings on record: read-out: apparent Kd; compound concentrations: 100 nM and 1000 nM (sheet 'Samples'), CATDS: 3.9848277554837802E-2; n = 1.
The test system of a further assay is CDC42BPG. Conditions: read-out: apparent Kd; compound concentrations:100 nM and 1000 nM (sheet 'Samples'); n = 1.
The subject of another assay is RIOK2. Conditions: read-out: apparent Kd; compound concentrations:100 nM and 1000 nM (sheet 'Samples'); n = 1.
A further assay concerns TGFBR1. Conditions: read-out: apparent Kd; compound concentrations:100 nM and 1000 nM (sheet 'Samples'); n = 1.
A further assay relates to TP53RK. Conditions: read-out: apparent Kd; compound concentrations:100 nM and 1000 nM (sheet 'Samples'); n = 1.
Where [1] appears, read: compound concentrations:100 nM and 1000 nM (sheet 'Samples').

With `Cc1nnc(-c2ccc(C)c(-c3ccc(C(=O)Nc4cccc(C#N)c4)cc3)c2)o1` [GW607117X], the potency estimated from few doses in the assay with ACVR1B (compound concentrations: 100 nM and 1000 nM (sheet 'Samples'), CATDS: 5.7242163764382799E-2) is 1170 nM; in the assay with ADRBK1 (compound concentrations: 100 nM and 1000 nM (sheet 'Samples'), CATDS: 5.42741985746545E-2), 1290 nM; with AKT1 (compound concentrations: 100 nM and 1000 nM (sheet 'Samples'), CATDS: 5.4273018110040303E-2), 1290 nM; in the assay on AKT2 (compound concentrations: 100 nM and 1000 nM (sheet 'Samples'), CATDS: 6.3448544870815707E-2), 976 nM; with CDK17, 1810 nM; with CDK6 (compound concentrations: 100 nM and 1000 nM (sheet 'Samples'), CATDS: 4.5600576408269602E-2), 1850 nM. Also, the potency estimated from few doses is 2360 nM with CSNK1A1 (compound concentrations: 100 nM and 1000 nM (sheet 'Samples'), CATDS: 4.1256570238539701E-2); 1750 nM with LIMK1; 1510 nM in the assay on MAP2K1 (compound concentrations: 100 nM and 1000 nM (sheet 'Samples'), CATDS: 5.0029485958775197E-2); 1480 nM with MAP2K2 (compound concentrations: 100 nM and 1000 nM (sheet 'Samples'), CATDS: 5.0543278096989601E-2); 2140 nM in the assay with NCL; 1420 nM in the assay on NQO1 (compound concentrations: 100 nM and 1000 nM (sheet 'Samples'), CATDS: 5.1571181916601101E-2). In addition, the potency estimated from few doses in the assay with PHKG2 was 2420 nM; in the assay with PIM2 it was 1290 nM; in the assay on PIP4K2C, 1060 nM; in the assay with PRKAG1, 935 nM; in the assay with PYGL (compound concentrations: 100 nM and 1000 nM (sheet 'Samples'), CATDS: 4.9538207783530498E-2) it was 1550 nM; in the assay on VDAC3, 1950 nM. Besides, the potency estimated from few doses in the assay on YES1 was 955 nM; in the assay with ZAK it was 2580 nM.
On to `COc1ccccc1-c1cc(/C=C2\C(=O)Nc3ncc(Br)cc32)cc(Br)c1O` [GW442130X], for which the potency estimated from few doses in the assay on ACVR1B (setting [1]) was 646 nM; in the assay on ADRBK1 (setting [1]), 1960 nM; in the assay on AKT1 (setting [1]), 1540 nM; in the assay on AKT2 (setting [1]), 1120 nM; in the assay on CDC42BPG it was 453 nM; in the assay on CDK6 (setting [1]), 1940 nM. The potency estimated from few doses was 1780 nM with CSNK1A1 (setting [1]); 1650 nM in the assay with MAP2K1 (setting [1]); 1580 nM in the assay on MAP2K2 (setting [1]); 1260 nM with NQO1 (setting [1]); 1840 nM in the assay with PYGL (setting [1]); 1450 nM in the assay on RIOK2. The potency estimated from few doses in the assay with TGFBR1 is 592 nM; in the assay with TP53RK, 1740 nM.
